Experimental data published in PubChem BioAssay (Tox21).
Records with an inconclusive call do not appear. Where a call stands in place of a potency, no number is given. Active and inactive are the calls of the source. Unless noted, calls follow the shape of the full dose curve.

How the values were obtained:
[1] = Nuclear factor erythroid 2-related factor 2/antioxidant responsive element (Nrf2/ARE) small molecule agonists: qHTS cell viability counter screen in human keratinocytes (AID 1919968; active = well fitted curve in the direction sought with a large enough effect in the repeat runs; an effect the other way counts as inactive or inconclusive; also: nearly all actives have a fitted effect of over 55% in size; also: potency is read from the fitted curve at half-maximal effect)
How it was run: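 In human HaCaT keratinocytes stably expressing an ARE-driven luciferase, compound exposure lasted 23 h at 37 C under 5% CO2. Viable cells are quantified with a protease-based fluorogenic reagent (CellTiter-Fluor) read 1 h after addition.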

[2] = target: Gonadotropin-releasing hormone receptor (Homo sapiens) (UniProt P30968); experiment: Human gonadotropin-releasing hormone receptor (GnRHR) small molecule agonists, calcium flux assay in GnRHR-HEK293 cells (AID 1920063); also: nearly all actives have a fitted effect of over 35% in size; also: potency is read from the fitted curve at half-maximal effect
Gonadotropin-releasing hormone receptor (Homo sapiens), sequence (P30968 whole entry, looked up): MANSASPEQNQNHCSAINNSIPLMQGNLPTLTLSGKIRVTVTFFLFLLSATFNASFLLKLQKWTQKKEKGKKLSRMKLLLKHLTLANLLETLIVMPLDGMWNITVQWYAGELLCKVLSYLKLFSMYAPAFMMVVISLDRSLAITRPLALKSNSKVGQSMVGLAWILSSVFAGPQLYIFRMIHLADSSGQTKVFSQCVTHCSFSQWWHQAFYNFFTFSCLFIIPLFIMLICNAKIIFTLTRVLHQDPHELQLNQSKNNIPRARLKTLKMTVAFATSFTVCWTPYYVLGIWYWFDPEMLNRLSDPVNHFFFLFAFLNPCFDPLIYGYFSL
How it was run: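 Intracellular calcium rise is the read-out: engineered human GnRHR HEK293 cells, dye-loaded, are exposed to DMSO-dissolved compounds and fluorescence at Ex/Em 480/540 is tracked for 3 min.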

[3] = target: KiSS-1 receptor (Homo sapiens) (UniProt Q969F8); experiment: Human kisspeptin (KISS1R) small molecule agonists, calcium flux assay in KISS1R-HEK293 cells (AID 1920064; active = well fitted curve in the direction sought with a large enough effect in the repeat runs; an effect the other way counts as inactive or inconclusive)
KiSS-1 receptor (Homo sapiens), sequence (Q969F8 whole entry, looked up): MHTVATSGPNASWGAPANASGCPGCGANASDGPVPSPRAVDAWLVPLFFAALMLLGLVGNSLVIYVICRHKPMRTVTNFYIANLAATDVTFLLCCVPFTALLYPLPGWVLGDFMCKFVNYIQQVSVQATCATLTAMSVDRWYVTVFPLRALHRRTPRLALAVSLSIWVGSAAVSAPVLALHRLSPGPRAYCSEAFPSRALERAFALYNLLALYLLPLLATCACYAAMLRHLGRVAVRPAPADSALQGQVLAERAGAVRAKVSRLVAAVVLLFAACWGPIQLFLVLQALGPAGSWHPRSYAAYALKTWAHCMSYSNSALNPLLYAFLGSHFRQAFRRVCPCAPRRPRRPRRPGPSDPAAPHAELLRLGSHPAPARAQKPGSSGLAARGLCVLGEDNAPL
How it was run: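 Concentration-response testing used 15 concentrations in triplicate on human KISS1R-expressing HEK293 cells. Calcium-dependent fluorescence (Ex/Em 480/540) was followed kinetically for 3 min after compound transfer.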

[4] = G protein-coupled receptor (GPCR) small molecule agonists, calcium flux assay: HEK293 wild type cell line counter screen (AID 1920065)
How it was run: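 Fluorescence intensity signals activation. After overnight (18 h) culture and a 1 h calcium dye load at 37 C, compounds are added by pin tool and the plate read at 480/540 nm for 3 min in 1 s steps.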

[5] = p53 small molecule agonists, cell-based qHTS assay with human liver microsomes: qHTS cell viability counter screen (AID 1963579); also: nearly all actives have a fitted effect of over 45% in size; also: potency is read from the fitted curve at half-maximal effect
How it was run: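 Cytotoxicity counter screen: p53RE-bla, 4,000 cells/well; 5 h settle, 37 C/5% CO2; cpd + HLM 0.5 mg/mL + NADPH 0.5 mg/mL (final); 16 h, 37 C; CellTiter-Glo, 30 min RT, luminescence.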

[6] = p53 small molecule agonists, cell-based qHTS assay with rat liver microsomes: qHTS cell viability counter screen (AID 1963580); also: nearly all actives have a fitted effect of over 45% in size; also: potency is read from the fitted curve at half-maximal effect
How it was run: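 Counter screen for cytotoxicity under metabolic activation: rat liver microsomes and NADPH, 0.5 mg/mL final each, added with compounds to p53RE-bla HCT-116 cells; 16 h at 37 C, then ATP luminescence read.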

[7] = p53 small molecule agonists, cell-based qHTS assay: qHTS cell viability counter screen (AID 1963581); also: nearly all actives have a fitted effect of over 45% in size; also: potency is read from the fitted curve at half-maximal effect
How it was run: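 Luminescence from CellTiter-Glo, reflecting ATP content, serves as the cytotoxicity measure; it is taken after the 2 h reporter substrate step in HCT-116 p53RE-bla cells dosed for 16 h at 37 C.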

[8] = target: 5-hydroxytryptamine receptor 2A (Homo sapiens) (UniProt P28223); experiment: 5-hydroxytryptamine receptor 2A (HTR2A) small molecule agonists, cell-based qHTS assay (AID 1963587); also: nearly all actives have a fitted effect of over 30% in size; also: potency is read from the fitted curve at half-maximal effect
5-hydroxytryptamine receptor 2A (Homo sapiens), sequence (P28223 whole entry, looked up): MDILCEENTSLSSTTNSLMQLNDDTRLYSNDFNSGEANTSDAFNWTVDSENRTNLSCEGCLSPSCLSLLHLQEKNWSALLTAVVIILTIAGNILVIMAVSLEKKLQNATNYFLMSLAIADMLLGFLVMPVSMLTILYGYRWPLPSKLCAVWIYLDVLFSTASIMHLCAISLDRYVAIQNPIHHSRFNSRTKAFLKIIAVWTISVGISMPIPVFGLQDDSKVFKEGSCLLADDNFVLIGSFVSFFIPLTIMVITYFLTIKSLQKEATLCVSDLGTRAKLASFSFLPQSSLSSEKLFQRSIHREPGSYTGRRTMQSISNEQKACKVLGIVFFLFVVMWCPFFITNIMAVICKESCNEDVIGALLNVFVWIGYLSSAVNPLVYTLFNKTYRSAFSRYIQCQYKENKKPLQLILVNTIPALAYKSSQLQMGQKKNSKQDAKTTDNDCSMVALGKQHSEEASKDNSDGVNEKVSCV
How it was run: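 HTR2A-CHO cells, plated 18 h at 37 C/5% CO2, dye-loaded 1 h at 37 C; compounds in DMSO added by pin tool (agonist mode). Intracellular calcium flux read as kinetic fluorescence on FDSS over 2 min at 1 s intervals.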

[9] = target: Muscarinic acetylcholine receptor M1 (Homo sapiens) (UniProt P11229); experiment: Cholinergic receptor muscarinic 1 (CHRM1) small molecule antagonists, cell-based qHTS assay (AID 1963588); also: nearly all actives have a fitted effect of over 40% in size; also: potency is read from the fitted curve at half-maximal effect
Muscarinic acetylcholine receptor M1 (Homo sapiens), sequence (P11229 whole entry, looked up): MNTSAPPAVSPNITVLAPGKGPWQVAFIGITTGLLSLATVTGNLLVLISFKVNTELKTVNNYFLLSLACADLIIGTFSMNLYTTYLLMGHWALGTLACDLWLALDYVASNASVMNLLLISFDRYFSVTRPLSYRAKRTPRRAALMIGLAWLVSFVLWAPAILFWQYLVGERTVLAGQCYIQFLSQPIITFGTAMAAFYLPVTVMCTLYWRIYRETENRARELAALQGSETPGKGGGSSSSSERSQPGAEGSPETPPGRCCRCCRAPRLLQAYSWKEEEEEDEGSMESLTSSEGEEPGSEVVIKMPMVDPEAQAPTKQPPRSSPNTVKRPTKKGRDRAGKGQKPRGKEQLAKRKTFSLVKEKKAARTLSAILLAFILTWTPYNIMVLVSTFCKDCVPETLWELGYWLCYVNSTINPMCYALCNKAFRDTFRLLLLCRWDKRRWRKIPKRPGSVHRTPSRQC
How it was run: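 Compounds were tested at 15 concentrations in three independent runs. Dye-loaded CHRM1-CHO cells were exposed 5 min at room temperature before stimulation by acetylcholine added at 50nM. Intracellular calcium was read kinetically on FDSS for 3 min.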

[10] = target: Muscarinic acetylcholine receptor M1 (Homo sapiens) (UniProt P11229); experiment: Cholinergic receptor muscarinic 1 (CHRM1) small molecule agonists, cell-based qHTS assay (AID 1963589); also: nearly all actives have a fitted effect of over 35% in size
How it was run: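 Fluorescent calcium dye reports M1 activation in stably transfected CHO cells. Compounds, 15 concentrations, added after 1 h dye loading at 37 C; kinetic reading at 1 sec intervals.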

[11] = cAMP Responsive Elements (CRE) small molecule agonists, cell-based qHTS assay (AID 1963590)
How it was run: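 Compound exposure lasted 3 h at 37 C/5% CO2 in CRE-bla HEK 293T cells grown in assay medium with 10% dialyzed FBS and 25 mM HEPES. Reporter signal came from LiveBLAzer B/G FRET substrate, 2 h, room temperature.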

[12] = cAMP Responsive Elements (CRE) small molecule antagonists, cell-based qHTS assay (AID 1963591; active = well fitted inhibition curve with a large enough effect in the signal ratio in the repeat runs, not every such curve was filed as active; the % refers to the signal ratio)
How it was run: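 Stimulation used NKH477 at a final 0.25 uM for 3 h in compound-treated CRE-bla HEK293T cells, seeded 18 h beforehand. Reporter activity was measured with LiveBLAzer B/G FRET substrate after 2 h at room temperature.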

[13] = target: Beta-2 adrenergic receptor (Homo sapiens) (UniProt P07550); experiment: Adrenergic beta2 receptor (ADRB2) small molecule antagonists, cell-based qHTS assay (AID 1963592); also: series mostly up to about 92 µM; nearly all actives have a fitted effect of over 50% in size
Beta-2 adrenergic receptor (Homo sapiens), sequence (P07550 whole entry, looked up): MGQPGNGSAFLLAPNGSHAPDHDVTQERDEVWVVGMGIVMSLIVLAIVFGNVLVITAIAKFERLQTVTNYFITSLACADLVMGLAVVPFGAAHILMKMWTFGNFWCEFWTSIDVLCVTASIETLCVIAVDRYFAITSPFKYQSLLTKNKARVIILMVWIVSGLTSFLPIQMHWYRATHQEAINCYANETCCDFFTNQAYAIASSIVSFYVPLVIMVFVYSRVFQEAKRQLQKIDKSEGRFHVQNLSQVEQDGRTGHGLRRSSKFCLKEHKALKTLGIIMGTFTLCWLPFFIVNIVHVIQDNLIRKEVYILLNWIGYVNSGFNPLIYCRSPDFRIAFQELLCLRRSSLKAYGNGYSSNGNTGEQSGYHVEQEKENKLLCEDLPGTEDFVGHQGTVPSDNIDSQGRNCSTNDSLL
How it was run: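 Assay format: CHO-ADRB2 cells, 18-20hr seeding at 37C/5% CO2, then compound plus 1nM isoproterenol agonist mix for 0.5hr RT. Homogeneous time-resolved fluorescence cAMP detection after 1hr, expressed as 665/615 nm ratio.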

[14] = target: D(2) dopamine receptor (Homo sapiens) (UniProt P14416); experiment: Dopamine D2 receptor (DRD2) small molecule antagonists, cell-based qHTS assay (AID 1963595; active = well fitted inhibition curve with a large enough effect in the signal ratio in the repeat runs, with a control signal flat; the % refers to the signal ratio; also: potency is read from the fitted curve at half-maximal effect)
D(2) dopamine receptor (Homo sapiens), sequence (P14416 whole entry, looked up): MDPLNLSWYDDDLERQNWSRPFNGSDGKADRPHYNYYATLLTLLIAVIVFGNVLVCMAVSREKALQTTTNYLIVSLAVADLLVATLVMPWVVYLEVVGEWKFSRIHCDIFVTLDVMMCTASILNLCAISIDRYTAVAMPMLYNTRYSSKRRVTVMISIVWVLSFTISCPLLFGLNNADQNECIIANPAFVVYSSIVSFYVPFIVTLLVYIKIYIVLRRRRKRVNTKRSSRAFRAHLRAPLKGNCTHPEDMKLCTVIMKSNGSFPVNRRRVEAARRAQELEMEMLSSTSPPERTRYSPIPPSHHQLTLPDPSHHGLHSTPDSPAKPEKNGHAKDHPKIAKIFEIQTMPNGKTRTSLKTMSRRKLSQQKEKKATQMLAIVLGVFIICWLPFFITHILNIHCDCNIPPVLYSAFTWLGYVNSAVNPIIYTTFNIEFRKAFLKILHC
How it was run: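 Antagonism was scored as restored cAMP in HEK293-DRD2 cells. These cells were stimulated with 200 nM NKH477 and 12 nM quinpirole for 30 min at room temperature, in the presence of 0.1 mM Ro20-1724.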

[15] = target: 5-hydroxytryptamine receptor 2A (Homo sapiens) (UniProt P28223); experiment: 5-hydroxytryptamine receptor 2A (HTR2A) small molecule antagonists, cell-based qHTS assay (AID 1963586); also: nearly all actives have a fitted effect of over 45% in size; also: potency is read from the fitted curve at half-maximal effect
How it was run: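 CHO cells stably expressing human HTR2A were plated for 18 h at 37 C, then loaded with calcium dye for 1 h. Compounds were preincubated 5 min at room temperature before DOI (4 nM solution) was added. Kinetic fluorescence was read for 3 min.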

[16] = target: Beta-2 adrenergic receptor (Homo sapiens) (UniProt P07550); experiment: Adrenergic beta2 receptor (ADRB2) small molecule agonists, cell-based qHTS assay (AID 1963593);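 also: CHO cells stably overexpressing human ADRB2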
How it was run: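 CHO cells stably over-expressing ADRB2 were plated overnight at 37C, then dosed with compounds plus a stimulation mix containing 100uM IBMX and 25uM Ro-20-1724 for 0.5hr at room temperature. cAMP was measured by HTRF competition, 1hr.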

[17] = target: D(2) dopamine receptor (Homo sapiens) (UniProt P14416); experiment: Dopamine D2 receptor (DRD2) small molecule agonists, cell-based qHTS assay (AID 1963594); also: nearly all actives have a fitted effect of over 35% in size; also: potency is read from the fitted curve at half-maximal effect
How it was run: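 HEK293 cells stably expressing DRD2 were cultured 24 h at 37 C, then given Ro20-1724 (0.1 mM final) and compounds for 10 min at room temperature. NKH477 (200nM) was then added for 30 min. cAMP was read by HTRF.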

[18] = p53 small molecule agonists, cell-based qHTS assay with rat liver microsomes (AID 1963578)
How it was run: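 Cells carrying a p53 response element–beta-lactamase reporter were plated and rested 5 h, then dosed with compound in DMSO plus rat liver microsomes and NADPH, each at 0.5 mg/mL final. After 16 h at 37 C, LiveBLAzer substrate was added for 2 h.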

[19] = p53 small molecule agonists, cell-based qHTS assay with human liver microsomes (AID 1963577)
How it was run: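 Fluorescence of the beta-lactamase reporter in p53RE-bla cells, detected with LiveBLAzer substrate (2 h, room temperature, dark), served as the read-out after 16 h compound exposure at 37 C with human liver microsomes and NADPH, each 0.5 mg/mL final.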

[20] = p53 small molecule agonists, cell-based qHTS assay (AID 1963582; active = well fitted activation curve with a large enough effect in the signal ratio in the repeat runs, not every such curve was filed as active; the % refers to the signal ratio)
How it was run: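 After plating, p53RE-bla cells sat 5 h in the incubator; compounds or DMSO vehicle were pinned in; a 16 h incubation at 37 C followed; FRET substrate was added and, 2 h later at RT, fluorescence was measured.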

CCCCn1cc[n+](C)c1 (tested in a mixture with another compound)
Potency [1]: inactive
Potency [2]: inactive
Potency [3]: inactive
Potency [4]: inactive
Potency [5]: inactive
Potency [6]: inactive
Potency [7]: inactive
Potency [8]: inactive
Potency [9]: inactive
Potency [10]: inactive
Potency [11]: inactive
Potency [12]: inactive
Potency [13]: inactive
Potency [14]: inactive

CCNC(=O)NC(=O)/C(C#N)=N/OC
Potency [1]: inactive
Potency [2]: inactive
Potency [3]: inactive
Potency [4]: inactive
Potency [6]: inactive
Potency [7]: inactive
Potency [15]: inactive
Potency [8]: inactive
Potency [9]: inactive
Potency [10]: inactive
Potency [12]: inactive
Potency [13]: inactive
Potency [14]: inactive

[Cl-].[Cl-].[Cl-].[Yb+3]
Potency [1]: inactive
Potency [2]: inactive
Potency [3]: inactive
Potency [5]: inactive
Potency [6]: inactive
Potency [9]: inactive
Potency [10]: inactive
Potency [11]: inactive
Potency [12]: inactive
Potency [13]: inactive
Potency [16]: inactive
Potency [17]: inactive
Potency [14]: inactive

C[C@H]1[C@H](c2ccc(Cl)cc2)SC(=O)N1C(=O)NC1CCCCC1
Potency [1]: inactive
Potency [2]: inactive
Potency [3]: inactive
Potency [4]: inactive
Potency [5]: inactive
Potency [7]: inactive
Potency [15]: inactive
Potency [8]: inactive
Potency [9]: inactive
Potency [10]: inactive
Potency [12]: inactive
Potency [13]: inactive
Potency [16]: inactive
Potency [17]: inactive
Potency [14]: inactive

C=CC(=O)OCCCCO
Potency [1]: inactive
Potency [2]: inactive
Potency [3]: inactive
Potency [4]: inactive
Potency [5]: inactive
Potency [15]: inactive
Potency [8]: inactive
Potency [9]: inactive
Potency [10]: inactive
Potency [13]: inactive
Potency [16]: inactive
Potency [17]: inactive
Potency [14]: inactive

O=[N+]([O-])c1cccc2c([N+](=O)[O-])cccc12
Potency [1]: inactive
Potency [2]: inactive
Potency [3]: inactive
Potency [4]: inactive
Potency [6]: inactive
Potency [7]: 23.1 µM (active)
Potency [15]: inactive
Potency [8]: inactive
Potency [9]: inactive
Potency [10]: inactive
Potency [13]: inactive
Potency [17]: inactive
Potency [14]: inactive

CCCCC/C=C\C/C=C\C/C=C\C/C=C\CCCC(=O)NCC(=O)O
Potency [1]: inactive
Potency [2]: inactive
Potency [3]: inactive
Potency [18]: inactive
Potency [5]: inactive
Potency [6]: inactive
Potency [15]: 14.5 µM (active)
Potency [9]: inactive
Potency [10]: inactive
Potency [13]: inactive
Potency [16]: inactive
Potency [14]: inactive

CC(=O)[O-].[Tl+]
Potency [1]: inactive
Potency [2]: inactive
Potency [3]: inactive
Potency [4]: inactive
Potency [5]: inactive
Potency [6]: inactive
Potency [15]: inactive
Potency [8]: inactive
Potency [10]: inactive
Potency [11]: inactive
Potency [17]: inactive
Potency [14]: inactive

CC(=O)OC(c1ccccc1)C(Cl)(Cl)Cl (stereo not given)
Potency [1]: inactive
Potency [2]: inactive
Potency [4]: inactive
Potency [19]: inactive
Potency [18]: inactive
Potency [5]: inactive
Potency [6]: inactive
Potency [7]: inactive
Potency [20]: inactive
Potency [9]: inactive
Potency [10]: inactive
Potency [11]: inactive
Potency [13]: inactive
Potency [17]: inactive
Potency [14]: inactive

FC(F)C(F)(F)OCC(Cn1cncn1)c1ccc(Cl)cc1Cl (stereo not given)
Potency [1]: inactive
Potency [3]: inactive
Potency [4]: inactive
Potency [19]: inactive
Potency [18]: inactive
Potency [5]: inactive
Potency [6]: inactive
Potency [20]: inactive
Potency [15]: inactive
Potency [8]: inactive
Potency [9]: inactive
Potency [10]: inactive
Potency [13]: inactive
Potency [17]: inactive

CC(=O)O[C@H]1CC[C@@]2(C)C(=CC[C@@H]3[C@@H]2CC[C@]2(C)C(=O)CC[C@@H]32)C1
Potency [1]: inactive
Potency [3]: inactive
Potency [4]: inactive
Potency [19]: inactive
Potency [18]: inactive
Potency [5]: inactive
Potency [20]: inactive
Potency [15]: inactive
Potency [8]: inactive
Potency [9]: inactive
Potency [10]: inactive
Potency [13]: inactive
Potency [17]: inactive
Potency [14]: inactive

CCCCCCCCc1ccc(O)cc1
Potency [1]: 43.5 µM (active)
Potency [3]: inactive
Potency [4]: inactive
Potency [19]: inactive
Potency [5]: 36.6 µM (active)
Potency [11]: inactive
Potency [13]: inactive

CC(=O)[O-].CC(=O)[O-].[Hg+2]
Potency [1]: 3.06 µM (active)
Potency [2]: 38.9 µM (active)
Potency [5]: 3.63 µM (active)
Potency [6]: 16.2 µM (active)
Potency [7]: 7.25 µM (active)
Potency [15]: inactive
Potency [8]: 49 µM (active)
Potency [9]: 21.1 µM (active)
Potency [17]: 14.2 µM (active)
Potency [14]: 5.45 µM (active)
